Luc counter – counter-screen: inhibitors of Kinase-Glo firefly luciferase. hit rate 0.28% among 200,000. Kinase-Glo luciferase, ATP luminescence, 8 min. Q27757. Potency, µM (series often up to 38.3 µM), without a hit: top-dose activity change, negative = inhibition, most hits filed as inhibitors. AID 1379; further: on the % scale 0 is the no-effect control and ±100 the full control effect; nearly all actives have a fitted effect of over 60% in size
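Luminescence was the read-out, taken after 8-minute incubation at ambient temperature. Luciferase turned over luciferin with 10 uM ATP in imidazole pH 7.2 buffer containing KCl, MgCl2, Tween 20 and BSA.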
Rab9 promoter act – activators of Rab9 promoter | Potency, µM (series often up to 9.22 µM), without a hit: at the highest dose activation, negative = inhibition, usual class: activators | Huh7 Rab9 promoter-luciferase reporter, luminescence, 24 h | hit rate 2.8% among 320,000; further: % of control where 0% means no effect; nearly all actives have a fitted effect of over 60% in size
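Quantitative HTS format; Huh7 Rab9-luciferase reporter cells (1500/well) receive compound 2 h post-plating, incubate 24 h at 37 °C, then get luciferase reagent for 10 min before luminescence reading.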
FLuc modulator – counter-screen for miR-21 project: firefly luciferase inhibitors or activators | AID 588342 | purified FLuc, Km substrates, luminescence inhibition | Potency, µM (highest dose often 57.5 µM), without a hit: at the highest dose activity change, negative = inhibition, hits mostly inhibitors | hit rate 6.9% among 360,000;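 further: plate controls were vehicle for no effect and reference inhibitor for full effect; nearly all actives have a fitted effect of over 55% in size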
Target sequence (P08659 whole entry, looked up): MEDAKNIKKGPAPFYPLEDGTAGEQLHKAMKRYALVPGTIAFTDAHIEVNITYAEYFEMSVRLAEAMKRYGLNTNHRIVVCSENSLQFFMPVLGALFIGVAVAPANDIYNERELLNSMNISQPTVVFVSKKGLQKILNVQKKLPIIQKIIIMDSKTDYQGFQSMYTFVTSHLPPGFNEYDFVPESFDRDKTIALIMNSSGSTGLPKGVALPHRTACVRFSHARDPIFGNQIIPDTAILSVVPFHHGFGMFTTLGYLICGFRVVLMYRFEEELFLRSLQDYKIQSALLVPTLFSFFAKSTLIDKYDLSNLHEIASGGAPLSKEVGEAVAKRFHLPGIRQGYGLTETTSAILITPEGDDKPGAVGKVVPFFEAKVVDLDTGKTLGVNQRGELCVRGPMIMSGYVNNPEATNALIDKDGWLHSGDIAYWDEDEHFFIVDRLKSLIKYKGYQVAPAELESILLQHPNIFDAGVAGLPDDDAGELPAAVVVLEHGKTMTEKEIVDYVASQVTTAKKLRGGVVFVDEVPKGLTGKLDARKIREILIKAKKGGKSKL
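Purified P. pyralis luciferase (10nM final) with 10uM D-luciferin and 10uM ATP (Km levels) in 50mM Tris acetate pH 7.5, 10mM Mg acetate, 0.01% Tween-20, 0.05% BSA; qHTS 6-point titration, ~60 µM downward; luminescence read.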
NPC1 promoter act – activators of NPC1 promoter; Huh7 NPC1 promoter luciferase reporter, 24 h; Potency, µM (highest dose often 9.22 µM), for the others: at the top dose activation, most hits filed as activators; hit rate 2.4% among 320,000; AID 485313; further: % of control where 0% means no effect; nearly all actives have a fitted effect of over 60% in size
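Cells: Huh7 expressing luciferase under the NPC1 promoter, 1500/well. Seeded 2 h, compound added, incubated 24 h at 37 °C. Luciferase reagent, 10 min ambient, then luminescence.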
SMN2 splice enh – enhancers of SMN2 splice variant expression. HEK293 SMN2-luciferase splicing reporter, luminescence, 30-36 h. Potency, µM (highest dose often 46.1 µM), for the others: top-dose activity change, positive = activation, usual class: activators. hit rate 2.8% among 210,000. AID 1458; further: % of control where 0% means no effect; nearly all actives have a fitted effect of over 55% in size
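qHTS luciferase splicing reporter: luminescence rises when SMN2 exon 7 is included in transfected HEK293 cells. Compound exposure lasted 30-36 h at 37C, with 4.5 mM final sodium butyrate as control, followed by a ONE-Glo read.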
Numbers without * were called inactive; ? = inconclusive; · = no result shown; [ ] = remark or other dose. Shown are actives, neighbours in structure and some others; about 7.3% of the full set was active somewhere. The call rests on the fitted dose curve; in most records, active means well fitted curve in the direction sought with a large enough effect; inconclusive means small, poorly fitted or top-dose-only effect, or another doubt; inactive means no such curve, though single readings can be large; an effect the other way counts as inactive or inconclusive. Potency means the concentration at half of the fitted maximal effect.

SMILES	Luc counter	Rab9 promoter act	FLuc modulator	NPC1 promoter act	SMN2 splice enh
O=C(O)c1cccc(NC(=O)c2cn(-c3ccccc3)nc2-c2ccncc2)c1	0.3%	-3.0%	16.9µM*	-0.6%	-3.2%
O=C(Cc1ccc(Br)cc1)N1CCCCCC1	0.1%	18.6%	?	?	10µM*
Cc1ccccc1Oc1ccc(Oc2ccccc2C)nn1	-0.6%	?	?	3.98µM*	?
COc1ccc(OC)c(NC(=O)C2CCCCC2)c1	0.6%	-10.3%	-7.6%	-2.9%	5.1%
Cc1ccc(S(=O)(=O)N2CCN(Cc3cc(Br)ccc3O)CC2)cc1	·	·	-6.6%	·	-17.7%
CC(C)(C)/C(O)=C/c1nc2ccccc2[nH]c1=O	1.5%	0.6%	-0.4%	-1.0%	2.3%
O=C1C(=Cc2ccco2)C(=O)c2ccccc21	-20.4%	1.4%	13.5µM*	7.7%	7.9%
CC(=O)Nc1ccc(NC(=O)c2cc(-c3cc(C)c(C)cc3O)n[nH]2)cc1	·	23.3%	-12.9%	11.2%	·
CCCCOc1ccc(NC(=O)Nc2nnc(C)s2)cc1	·	-0.7%	?	-0.7%	·
CCC(=O)N1c2ccccc2CC1C(=O)NCCN1CCN(c2cccc(C)c2C)CC1 (stereo not drawn)	·	·	-2.3%	·	·
C[C@H](NC(=O)[C@@H]1Cc2ccccc2CN1)C(=O)Nc1ccc2c(c1)OCO2	·	1.8%	-5.6%	8.8%	·
Cc1cc(C)c(C(=O)COC(=O)c2nn(C)c(=O)c3ccccc23)cc1C	·	-4.8%	10.7µM*	-3.1%	·
O=C(COc1ccccc1)Nc1ccc(Cl)cc1Cl	-2.9%	2.24µM*	6.01µM*	?	·
O=c1c2c3c(sc2ncn1/N=C/c1ccccc1)CCCC3	-1.4%	22.5%	10.7µM*	24.8%	20µM*
CN1CCN(C(=O)Nc2cccc(Cl)c2)c2cccnc21	·	·	0.8%	·	?
COc1cccc(C(=O)Nc2ccccc2OCc2cc(=O)n3ccccc3n2)c1	·	·	0.9%	·	·
NC[C@H]1O[C@H](n2cnc3c(N)ncnc32)C[C@@H]1O	3.7%[7.66 µM]	·	·	·	-7.0%[9.22 µM]
Cc1cc(C=O)c(C)n1-c1sc2c(c1C(=O)O)CCCC2	-0.9%	-4.1%	1.3%	-5.1%	-3.3%
Cc1nc(NCc2ccccc2)c2nc(-c3ccccc3)n(CCCN3CCCCC3C)c2n1 (stereo not drawn)	-3.7%	·	·	·	-11.6%
COc1cc(NC(=O)C2=CC(c3ccc(F)cc3)=NS(=O)(=O)N2C)cc(OC)c1OC	·	·	1.35µM*	·	·
CC(=O)Nc1ccc(NC(=O)Nc2ccc3c(c2)N(C)C(=O)CS3)cc1	·	-0.4%	-16.8%	-6.1%	·
Cc1nn(-c2ccccc2)c(N2CCCC2)c1/C=N/NC(=O)c1cc(-c2cccnc2)nc2ccccc12	2.2%	-10.4%	0.8%	-3.0%	-25.9%
COc1ccc(NC(=O)COC(=O)C2CC3C=CC2C3)cc1 (stereo not drawn)	3.3%	3.4%	16.9µM*	4.1%	-1.2%
CN(C)c1ccc(-c2nc(NCc3cccnc3)c3ccccc3n2)cc1	-13.6%	·	·	·	-88.8%
C=CCn1cccc(C(=O)Nc2ccc(OC)c(Cl)c2)c1=O	·	?	19µM*	?	·
SMILES	Luc counter	Rab9 promoter act	FLuc modulator	NPC1 promoter act	SMN2 splice enh
CC(=O)N1CCCN(Cc2cn(-c3ccc(C)cc3)nc2-c2ccc(F)cc2)CC1	-0.6%	1.4%	?	-6.3%	·
CCOC(=O)C1(C)C=C(Nc2ccc(C(=O)O)cc2)C(=O)N1c1ccc(C(=O)O)cc1 (stereo not drawn)	·	·	-9.0%	·	-7.5%
Nc1ccc2oc(CCc3ccccc3)nc2c1	-4.0%	0.708µM*	9.53µM*	2.51µM*	17.8µM*
COc1nc(-c2ccccc2)nnc1-c1ccccc1	-2.3%	3.16µM*	5.36µM*	?	12.6µM*
CN1CCN(c2ccc(NC(=O)Cc3ccccc3)cc2)CC1	-1.2%	?	19µM*	?	17.4%
Cc1ccc(Nc2nc(CSc3nnc(-c4cccnc4)n3-c3ccccc3F)cs2)cc1	-0.8%	3.6%	2.39µM*	8.6%	18.1%
COc1ccc(NC(=O)c2oc3ccccc3c2NC(=O)c2cc(C)cc(C)c2)c(OC)c1	·	·	1.8%	·	4.0%
O=C(O)c1ccc(N2C(=O)CC(N3CCN(c4ccc(Cl)cc4)CC3)C2=O)cc1 (stereo not drawn)	·	0.1%	0.9%	0.2%	·
CCOC(=O)c1cc(-c2ccc(/C=C3/C(=O)NC(=O)C(C#N)=C3C)o2)ccc1Cl	0.7%	0.9%	?	-5.3%	0.0%
CC(=O)N1CCc2cc(N=NC3=C(O)CC(C)(C)CC3=O)ccc21	-3.6%	1.58µM*	13.5µM*	3.98µM*	?
CCn1nnc(NC(=O)c2cccnc2Cl)n1	1.9%	-5.5%	-0.2%	-0.1%	-16.7%
CC(C)c1ccc(S(=O)(=O)c2nnn3c2nc(NC2CCCC2)c2sccc23)cc1	·	·	-1.0%	·	·
CCOC(=O)c1cccc(NC(=O)CCc2c(C)nc3c4cccnc4nn3c2C)c1	·	·	-1.8%	·	?
CC(=O)c1ccc(N2CCN(c3ncnc4onc(C)c34)CC2)cc1	·	·	2.3%	·	·
O=C(CCS(=O)(=O)c1ccccc1)Nc1ncc([N+](=O)[O-])s1	·	2.4%	-0.8%	1.9%	·
Nc1ccn([C@@H]2O[C@H](COC(=O)C34CC5CC(CC(C5)C3)C4)[C@@H](O)[C@@H]2O)c(=O)n1	-6.1%[7.66 µM]	·	·	·	-10.7%[9.22 µM]
O=C(O)C(=Cc1ccc(-c2ccccc2)cc1)C(=O)O	-6.2%[7.66 µM]	·	·	·	-9.7%[9.22 µM]
COc1ccc(/C=C2\COc3ccccc3C2=O)c(OC)c1	·	0.0%	4.78µM*	-17.2%	·
COc1ccc(NC(=O)c2cc3ccccc3cc2OC)cc1OC	·	13.4%	26.9µM*	-1.7%	·
CCCOc1ccc(/C=C2\SC(=S)N(CC3CCCO3)C2=O)cc1 (stereo not drawn)	-1.5%	7.1%	9.53µM*	-2.6%	-20.6%
N#C/C(=C/c1ccc(N2CCOCC2)o1)C(=O)NC1CCCCC1	-1.7%	23.7%	12µM*	3.4%	·
COc1ccc(OC)c(NC(=O)c2cn(C)c(=O)c3cc(OC)c(OC)cc23)c1	-2.2%	-6.0%	-2.7%	0.1%	?
Cc1ccc2nc(-c3ccc(NC(=O)CSc4ccccc4)cc3)[nH]c2c1	3.1%	2.51µM*	?	1.58µM*	3.55µM*
Cc1cc(C(=O)CN2C(=O)NC3(CCCc4sccc43)C2=O)c(C)n1-c1ccccc1 (stereo not drawn)	-1.1%	12.4%	16.9µM*	8.9%	9.8%
CCOc1ccc(S(=O)(=O)NCCc2c(C)[nH]c3c(Cl)cccc23)cc1C	·	·	1.8%	·	-11.3%
SMILES	Luc counter	Rab9 promoter act	FLuc modulator	NPC1 promoter act	SMN2 splice enh
Cn1c(NC(=O)c2cccnc2)nc2ccccc21	?	3.55µM*	?	3.16µM*	12.6µM*
Cc1ccccc1OCCCn1c(CCNC(=O)C2CCCCC2)nc2ccccc21	·	·	?	·	-16.0%
CC(C)Sc1nc2sc3c(c2c(=O)n1Cc1ccccc1)CCCC3	·	·	-5.5%	·	1.4%
COc1cc2[nH]c3c(N4CCN(c5ccccn5)CC4)ncnc3c2cc1OC	1.4%	5.0%	13.5µM*	-12.9%	-39.4%
N#C/C(=N\Nc1cccc(F)c1)C(=N)N1CCCCCC1	0.4%	0.562µM*	2.39µM*	0.501µM*	12.6µM*
Cc1nn(-c2ccc(N3CCCCC3)nn2)c(C)c1CCC(=O)Nc1cc(F)ccc1F	·	?	4.78µM*	?	·
Brc1ccc(-c2ncc3ccccn23)cc1	·	3.16µM*	13.5µM*	3.16µM*	·

Source: PubChem BioAssay (National Center for Advancing Translational Sciences (NCATS))
